High-throughput results as filed in PubChem BioAssay.
SW480 rereplic: inducers of DNA re-replication in SW480 colon cancer cells. SW480 DNA re-replication, Hoechst DNA content imaging, 48 h. Potency, µM (titrated, usually from 46.1 µM), inactives show at the highest dose re-replication activation, most hits filed as activators. 340,000 tested, 1.8% active. AID 624297; also: potency is read from the fitted curve at half-maximal effect; % of control where 0% means no effect; nearly all actives have a fitted effect of over 55% in size
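Per well, 250 cells were exposed to pinned compound for 48 hr. Nuclear DNA was visualised with Hoechst (40 min, 37 C) and total object intensity recorded by fluorescence scanning.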
IL1B secr inh: inhibitors of inflammasome signaling (IL-1 beta secretion); THP-1 LPS/ATP IL-1B secretion, AlphaLISA, 16 h; hits give low values; activity change, % at 57.5 µM; 360,000 tested, 4.7% active; AID 743279; in the data active = activity change below about -50%; inconclusive = mostly about -30% to -49%; also: % is scaled to controls: 0 for no effect and ±100 for the full control effect
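THP-1 cells pretreated 1 hr with compounds (up to 57.5 uM final), then stimulated with LPS (250 ng/mL final) plus ATP (1.25 mM final); secreted IL-1B measured by AlphaLISA after 16 hr, decreased signal indicating inhibition.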
Vif-APOBEC3F blk: inhibitors of Vif-A3F interaction. HeLa A3F-eYFP + Vif (tagged APOBEC3F with the HIV-1 protein that degrades it), YFP fluorescence increase. Potency, µM (series often up to 46.1 µM), for inactives: top-dose activity, negative = active. 390,000 tested, 0.2% active; also: potency is read from the fitted curve at half-maximal effect; % of control where 0% means no effect; nearly all actives have a fitted effect of over 65% in size
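HeLa cells stably expressing Vif plus C-terminally eYFP-tagged A3F were seeded, incubated overnight at 37 deg C, dosed with compound, incubated overnight again at 37 deg C. Yellow fluorescence (Ex 488/Em 500-530) reported blocked Vif-mediated A3F-eYFP degradation.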
MCF10A rereplic: induces DNA re-replication in MCF 10a normal breast cells | AID 624296 | 350,000 tested, 2.9% active | Potency, µM (series often up to 46.1 µM), for the others: at the highest dose activity, positive = re-replication, usual class: activators | MCF 10A DNA re-replication, Hoechst nuclear intensity, 48 h; also: potency is read from the fitted curve at half-maximal effect; % of control where 0% means no effect; nearly all actives have a fitted effect of over 50% in size
Giardia kill: kills Giardia lamblia; 340,000 tested, 0.15% active; Giardia lamblia trophozoite viability; activity change, % at 7.66 µM, hits read low; AID 540267; in the data active = activity change below about -80%; inconclusive = between about -30% and that limit;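 also: parasites exposed to compound for two days anaerobically before the ATP read; % is scaled to controls: 0 for no effect and ±100 for the full control effect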
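Each well holds 100 Giardia trophozoites and compound. After two days (48 hrs) at 37 deg C in anaerobic conditions, ATP is quantified by luminescence.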
Vif-A3G inh: Vif-A3G binding inhibition | HeLa A3G-eYFP + Vif (tagged APOBEC3G with the HIV-1 protein that degrades it), YFP fluorescence, overnight | Potency, µM (top dose mostly 46.1 µM), for the others: top-dose activity, negative = active, most hits filed as inhibitors | 410,000 tested, 0.076% active; also: potency is read from the fitted curve at half-maximal effect; % is scaled to controls: 0 for no effect and ±100 for the full control effect; nearly all actives have a fitted effect of over 60% in size
Target sequence (Q9HC16 whole entry, looked up): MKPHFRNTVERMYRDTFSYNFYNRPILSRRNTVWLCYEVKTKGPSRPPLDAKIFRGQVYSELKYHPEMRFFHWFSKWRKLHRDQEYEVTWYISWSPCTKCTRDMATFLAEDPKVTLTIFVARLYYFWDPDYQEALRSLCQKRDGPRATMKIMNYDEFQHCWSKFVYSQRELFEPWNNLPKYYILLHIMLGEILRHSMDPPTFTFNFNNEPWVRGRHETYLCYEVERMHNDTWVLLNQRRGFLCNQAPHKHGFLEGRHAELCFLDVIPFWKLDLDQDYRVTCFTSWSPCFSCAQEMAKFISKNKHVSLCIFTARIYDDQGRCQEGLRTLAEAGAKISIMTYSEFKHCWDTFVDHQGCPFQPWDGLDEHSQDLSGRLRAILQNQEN
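Read-out is eYFP fluorescence (Ex 488/Em 500-530) from Vif-expressing HeLa A3G-eYFP cells; more signal means A3G escaped Vif-mediated degradation. Cells plated overnight, compound pinned in, incubated overnight at 37 deg C.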
* = called active by the depositor; ? = inconclusive; . = no result shown; [ ] = another dose, or the depositor's remark. Shown are actives, neighbours in structure and some others; about 6.9% of the full set was active somewhere. Unless noted, calls follow the shape of the dose curve; as a rule, active = well fitted curve in the direction sought with a large enough effect; inconclusive = small, poorly fitted or top-dose-only effect, or another doubt; inactive = no such curve, though single readings can be large; an effect the other way counts as inactive or inconclusive.

SMILES	SW480 rereplic	IL1B secr inh	Vif-APOBEC3F blk	MCF10A rereplic	Giardia kill	Vif-A3G inh
O=C(Nc1ccccc1)c1ccc[n+](Cc2ccc([N+](=O)[O-])cc2)c1	-135%	-59*	1%	-4%	-2	6%
COc1ccccc1NC(=O)c1sc2nc3n(c(=O)c2c1C)N=C(c1cccc(Br)c1)CS3	.	.	-5%	.	.	0%
Cc1nc2nc(-c3ccc(Cl)cc3Cl)nn2c(C)c1CCC(=O)Nc1ccc(F)cc1	.	.	-5%	.	.	-1%
COc1ccc(Cn2c(SCc3cc(C)ccc3C)nc3cc(OC)c(OC)cc3c2=N)cc1	?	-96*	0%	3.7µM*	4	-1%
CCCCNc1c(-c2cccc(-c3cc(C(C)=O)cs3)c2)nc2ccc(C)cn12	?	-103*	1%	?	?	-15%
COC(=O)CSc1nc2c(c(-c3ccc(O)cc3)c1C#N)CCCC2	?	17	0%	18µM*	-14	-11%
COc1cc(C)ccc1OCCn1c(-c2ccc(Cl)cc2)nc2ccccc2c1=O	.	.	1%	.	.	5%
Cc1occc1-c1nnc(SCC(=O)Nc2ccccc2)n1Cc1ccccc1	11%	-10	-3%	?	6	0%
CCCN1CCc2nc(N3CCN(c4ncccn4)CC3)ncc2C1	.	.	-9%	.	.	2%
Cc1ccc2[nH]cc(/C=C/c3cc[n+](C)cc3)c2c1	8.2µM*	-7	?	?	-4	?
Cc1csc(NC(=O)c2sc3nc(-c4cccs4)ccc3c2N)n1	?	-72*	22µM*	1%	-6	?
CN(C)c1ccc(/C=C2\CCC/C(=C\c3ccccc3)C2=O)cc1	15%	-65*	?	18µM*	-4	?
COc1ccc(Oc2ccc(/C=C/C(=O)c3ccc(O)cc3)cc2[N+](=O)[O-])cc1	7.3µM*	-100*	-3%	2.9µM*	-7	-16%
Cc1cc(C)cc(NC(=O)c2cc(S(=O)(=O)N3CCCCC3)c[nH]2)c1	.	.	7%	.	.	-1%
CCCc1cc(=O)[nH]c(SCc2nc(-c3ccc(OC)cc3)no2)n1	.	.	0%	.	.	1%
Cc1ccc(NC(=O)c2cnn3c2NC(=C2CC2)C=C3C(F)F)cc1	.	.	.	.	.	-4%
COC(=O)c1ccccc1NC(=O)NCc1ccc2c(c1)CCN2C(=O)c1ccccc1	.	.	3%	.	.	-1%
COc1cc(-c2nc3n(n2)C(c2ccc(F)cc2)C(C(N)=O)=C(C)N3)cc(OC)c1OC (configuration not stated)	.	.	5%	.	.	-1%
CCOc1ccc2c(c1)OC(c1ccc(C)cc1)(C(F)(F)F)NC2=O (configuration not stated)	?	-16	?	1.5µM*	1	?
Cc1sc2nc(-c3cccnc3)nc(Cl)c2c1-c1ccccc1	0%	-1	-21%	21µM*	-9	0%
CN(C)CC(O)c1ccc(C=Cc2ccc(Cl)cc2)cc1 (configuration not stated)	4%	-92*	-2%	?	12	0%
O=C(O)CN1CCNCCN(CC(=O)O)CCNCC1	2.9µM*	-12	-12%	-9%	14	1%
COc1ccc(C(=O)C(=NN)c2ccccc2)cc1	.	0	6%	.	.	1%
O=C(COc1ccc(-c2ccccc2)cc1)N/N=C/c1cc(O)ccc1Br	?	-95*	-4%	?	-6	-13%
O=C(NC(c1ccc(Cl)cc1)c1ccsc1)C1CCN(CCOc2ccc(Cl)cc2)CC1 (configuration not stated)	.	-68*	.	.	.	-10%
SMILES	SW480 rereplic	IL1B secr inh	Vif-APOBEC3F blk	MCF10A rereplic	Giardia kill	Vif-A3G inh
Cn1c(=O)oc2cc(S(=O)(=O)N3CCCC(C(=O)NCCc4ccc(Cl)cc4)C3)ccc21 (configuration not stated)	.	.	0%	.	.	1%
CCN1CCN(C(=O)c2ccccc2N(Cc2ccccc2)S(C)(=O)=O)CC1	0%	19	2%	10%	-4	1%
COc1ccccc1NC(=O)CC(=O)Nc1ccccc1OC	-3%	51	0%	5%	-14	-1%
CCn1c(=O)c2cc(C(=O)NCc3cc(OC)ccc3OC)sc2c2ccccc21	.	.	3%	.	.	-1%
CC(C)c1ccc(NC(=O)c2cc3c([nH]c2=O)CC(C)(C)CC3=O)cc1	.	.	.	.	.	0%
CCCCS(=O)(=O)/C=C\C=C/S(=O)(=O)CCCC	?	-123*	-4%	?	-17	-21%
CCCCCCn1c(C)nc2c(c1=O)c1nc3ccccc3nc1n2/N=C/c1ccco1	9%	-53*	6%	?	3	0%
CC[C@H](C)[C@H]1CNC(=S)N1CC1CCN(CCC23CC4CC(CC(C4)C2)C3)CC1	-2%	-63*	1%	?	29	2%
CCOC(=O)c1cccc(NC(=O)CCc2c(C)nn(-c3ccc(N4CCCCC4)nn3)c2C)c1	.	.	-2%	.	.	-3%
CCN(CC)S(=O)(=O)c1cccc(NC(=O)c2ccc(Br)cc2)c1	3%	-70*	11%	8%	20	0%
Nc1nonc1-c1nc2ccccc2n1Cc1cccc(Cl)c1	.	.	3%	.	.	2%
Cc1cc2nc(-c3ccc(SCC(=O)N4CCOCC4)nc3)[nH]c2cc1C	-12%	?	-10%	?	?	1%
O=C(COC(=O)c1ccc2ncsc2c1)NC(=O)C1CCCCC1	.	.	.	.	-5	1%
O=C(COc1ccccc1C(=O)Nc1ccccc1)Nc1cccc(Br)c1	.	.	.	.	.	-1%
O=C(Nc1c(F)cccc1F)c1ccc2c(c1)CCN2S(=O)(=O)c1ccccc1	-4%	-67*	2%	18%	8	-6%
COC(=O)N1C(=O)[C@](c2ccsc2)(C(C)C)N1C(=O)OC	?	-99*	9%	?	5	-2%
CN(CCCNC(=O)c1cc2c(Cl)nc3ccccc3c2s1)Cc1ccccc1	21µM*	-82*	?	?	5	0%
Cc1nc2sccn2c1-c1csc(NCc2ccccc2)n1	17%	-73*	0%	1%	4	-1%
CCOC(=O)[C@]12CCC=C1N(CCC1=CCCCC1)C(=O)[C@H](CC(=O)NCc1ccc(OC)c(OC)c1)C2	.	-7	.	.	.	.
